The text below walks through data of PubChem BioAssay (NCATS).

For experiment [1], the system named is ICS. The experiment in a line: qHTS profiling for inhibitors of Plasmodium falciparum proliferation (AID 504749). Note: potency is the fitted concentration of half-maximal effect. The note with it: P. falciparum in erythrocytes, SYBR Green DNA, 72 h; series mostly up to 28.7 µM. In a few lines: (§1)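 In a 72 h erythrocytic culture (37 C, humidified, 5% CO2) at 2.5% hematocrit and 0.3% starting parasitemia, compounds were tested; SYBR Green I in detergent lysis buffer stained parasite DNA overnight.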
(Quantitative high-throughput screening tests each substance at several concentrations.)

Experiment [2] concerns JCK. Described as above. The note with it: P. falciparum in erythrocytes, SYBR Green DNA, 72 h; series mostly up to 28.7 µM. In a few lines: as §1
The test system of experiment [3] is N140. The experiment is described as above. To be noted: P. falciparum in erythrocytes, SYBR Green DNA, 72 h; series mostly up to 28.7 µM. The essentials:
as §1

Experiment [4] deals with P93_24. The description is as above. The note with it: P. falciparum in erythrocytes, SYBR Green DNA, 72 h; series mostly up to 28.7 µM. In a few lines: as §1
For experiment [5], the system named is P94_40. The description is as above. The note with it: P. falciparum in erythrocytes, SYBR Green DNA, 72 h; series mostly up to 28.7 µM. In a few lines:
as §1

For experiment [6], the system named is PAD. The description is as above. The note with it: P. falciparum in erythrocytes, SYBR Green DNA, 72 h; series mostly up to 28.7 µM. The essentials: as §1
Experiment [7] deals with PC15. The experiment is described as above. To be noted: P. falciparum in erythrocytes, SYBR Green DNA, 72 h; series mostly up to 28.7 µM. The essentials: as §1
Experiment [8] relates to PC26. Described as above. The note with it: P. falciparum in erythrocytes, SYBR Green DNA, 72 h; series mostly up to 28.7 µM. The essentials:
as §1

In experiment [9] the test system is PC49. The experiment is described as above. To be noted: P. falciparum in erythrocytes, SYBR Green DNA, 72 h; series mostly up to 28.7 µM. The essentials:
as §1

The subject of experiment [10] is SC27B. Described as above. The note with it: P. falciparum in erythrocytes, SYBR Green DNA, 72 h; series mostly up to 28.7 µM. In a few lines:
as §1

The test system of experiment [11] is TAB109. Described as above. The note with it: P. falciparum in erythrocytes, SYBR Green DNA, 72 h; series mostly up to 28.7 µM. In a few lines: as §1
Experiment [12] relates to TAB113. The description is as above. The note with it: P. falciparum in erythrocytes, SYBR Green DNA, 72 h; series mostly up to 28.7 µM. In a few lines: as §1
Experiment [13] has as its system TAB165. Described as above. To be noted: P. falciparum in erythrocytes, SYBR Green DNA, 72 h; series mostly up to 28.7 µM. The essentials:
as §1

In experiment [14] the test system is W2. The description is as above. To be noted: P. falciparum in erythrocytes, SYBR Green DNA, 72 h; series mostly up to 28.7 µM. The essentials:
as §1

Experiment [15] concerns CRL-7250. Briefly: Cytotoxic Profiling of Annotated Libraries Using Quantitative High-Throughput Screening (AID 1296008). For max response: % is set by controls: 0 for no effect and ±100 for the full control effect. Note: potency is the fitted concentration of half-maximal effect. To be noted: Five cell lines viability, CellTiter-Glo ATP luminescence, 48-72 h; max response: stronger effect = lower value. In a few lines:
(§2)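 Cytotoxicity was measured as CellTiter-Glo ATP luminescence, read after 10 min at room temperature. Compound treatment of the cells lasted 48 or 72 hr at 37 degrees Celsius in a qHTS format.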

Experiment [16] concerns HaCat. The description is as above. The note with it: Five cell lines viability, CellTiter-Glo ATP luminescence, 48-72 h; max response: stronger effect = lower value. In a few lines: as §2
Experiment [17] deals with KB-3-1. The experiment is described as above. To be noted: Five cell lines viability, CellTiter-Glo ATP luminescence, 48-72 h; max response: stronger effect = lower value. The essentials: as §2
(In general: ATP-based viability assays read luminescence as a measure of living cells.)

The subject of experiment [18] is NIH3T3. Described as above. The note with it: Five cell lines viability, CellTiter-Glo ATP luminescence, 48-72 h; max response: stronger effect = lower value. The essentials:
as §2

Experiment [19] relates to CRL-7250. Briefly: qHTS assay to identify novel small-molecules to repurpose for Merkel cell carcinoma treatment (AID 1296009). To be noted: MCC and control cell lines, CellTiter-Glo viability, 72 h; at 44.8 µM (top of the series) unless noted. In a few lines:
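Cell viability measured by CellTiter-Glo following 72 hr compound treatment at 37 degree celsius, with NPC and MIPE libraries tested in 8- and 11-point concentration series.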

The subject of experiment [20] is HEK293. Briefly: Cytotoxic Profiling of Annotated Libraries Using Quantitative High-Throughput Screening (AID 1296008). For max response: % is set by controls: 0 for no effect and ±100 for the full control effect. Note: potency is the fitted concentration of half-maximal effect. To be noted: Five cell lines viability, CellTiter-Glo ATP luminescence, 48-72 h; max response: stronger effect = lower value. The essentials:
as §2

Results filed as inconclusive are left out. Values without a mark were called inactive. Active and inactive are the calls of the source. Calls come from the whole dose curve; as a rule, active = well fitted inhibition curve with a large enough effect; inconclusive = small, poorly fitted or top-dose-only effect; inactive = flat fitted curve, though single readings scatter.
Note: nearly all actives have a fitted effect of over 60% in size.

Consider `CCCCCCCCC(=O)NCc1ccc(O)c(OC)c1`, for which the Potency result in experiment [1], in [2], in experiment [3], in experiment [4], in [5] and in experiment [6] was “inactive” throughout. The Potency entry in experiment [7], in experiment [8], in [9], in experiment [10], in experiment [11] and in [12] was “inactive” each time. Moreover, the Potency entry in experiment [13] and in experiment [14] was “inactive” in each case. For the same molecule, the max response in [15] was -16.7%; in [16], -25.6%; in [17], -3.93%; in experiment [18], -70.4%.
As to `COCC(=O)N(c1c(C)cccc1C)C(C)C(=O)OC` (stereo not given), the Potency entry in experiment [1], in [2], in [7], in experiment [8], in experiment [9] and in [10] was “inactive” each time. Further, the Potency result in experiment [12] and in experiment [14] was “inactive” throughout. Moreover, the max response in experiment [15] was 1.66%; in [16], 3.69%; in experiment [17], -13.6%. In addition, in experiment [18], the call was inactive.
For `CCc1cc(OC)c(C[C@H](C)N)cc1OC`, the max response was -4.69% in [15], 0.504% in [16], -8.43% in experiment [17] and -16.2% in [18].
As for `C[C@]12C=CC(=O)C=C1CC[C@@H]1[C@@H]2CC[C@@]2(C)[C@H]1CC[C@]2(C)O`, the Potency result in [1], in experiment [2], in [3], in experiment [4], in experiment [5] and in experiment [6] was “inactive” throughout. Moreover, the Potency entry in [7], in experiment [9], in experiment [10], in [11], in experiment [12] and in experiment [13] was “inactive” in each case. In addition, the Potency entry in [14] is “inactive”. For the same molecule, the max response in experiment [15] was -25.8%; in experiment [16] it was -43.5%; in experiment [17] it was -13.2%; in experiment [18], -13.6%.
For `CN1C[C@@H](NS(=O)(=O)N(C)C)C[C@@H]2c3cccc4c3c(cn4C)C[C@H]21`, the Potency entry in experiment [2], in [3], in [6], in experiment [7], in experiment [8] and in [9] was “inactive” in each case. In addition, the Potency result in [10] and in experiment [12] was “inactive” throughout. For the same molecule, the outcome in [15], in experiment [16] and in experiment [19] was inactive. Besides, the results for the max response in [17] and in experiment [18] were -6.93% and -4.54%, respectively.
With `CN1CCc2cc(Cl)c(O)cc2[C@H]2c3ccccc3CC[C@@H]21`, the Potency entry in experiment [2], in [6], in experiment [7], in [9] and in experiment [12] was “inactive” throughout. For the same molecule, the Potency in [14] is 4.78 µM (active). In addition, the max response in [15] was -3.76%; in experiment [17], 18%; in experiment [18] it was -2.57%. In addition, the call in experiment [16] was inactive.
Consider `CCC(=O)C(CCN(C)C)(c1ccccc1)c1ccccc1`, for which the values for the max response in experiment [15], in experiment [16] and in experiment [18] were -11.9%, -17.8% and 2.72%, respectively.
Take `O=C1CN2CCOC2(c2ccccc2Cl)c2cc(Cl)ccc2N1` (stereo not given): the molecule was classed as inactive in [15], in experiment [18] and in experiment [19]. In experiment [16], the max response was -2.33%.
On to `ClCc1cccc(Cl)c1`, for which the max response in experiment [15] was -10.5%; in experiment [16], 1.97%; in [18], 0.768%.
As to `NC1(c2ccccc2)CCCCC1`, the Potency in experiment [20] is 38.2 µM (active). Also, the max response was 1.23% in experiment [16], 1.89% in experiment [17] and -27.2% in experiment [18].
Regarding `COc1cc(C[C@@H](C)N)c(OC)cc1C`, the figures for the max response in [15], in experiment [17] and in experiment [18] were -47.5%, -10.2% and -23.9%, respectively.
On to `CN1C2CCC(C)(C)C1CC(OC(=O)C(O)(c1cccs1)c1cccs1)C2` (stereo not given), for which the max response was -6.95% in [15] and -4.3% in experiment [18]. Also, in [16], the molecule was classed as inactive.
Regarding `C[N+]1(CCC(C(N)=O)(c2ccccc2)c2ccccc2)CCCCC1`, the Potency result in [1], in experiment [2], in [3], in experiment [4], in experiment [5] and in experiment [6] was “inactive” each time. Besides, the Potency result in [7], in [8], in [9], in experiment [10], in [11] and in [12] was “inactive” in each case. The Potency result in experiment [13] and in experiment [14] was “inactive” each time. The molecule was called inactive in experiment [20] and in experiment [18]. The max response is -10.3% in experiment [16] and 6.68% in [17].
Regarding `N#Cc1nn(-c2c(Cl)cc(C(F)(F)F)cc2Cl)c(N)c1S(=O)C(F)(F)F` (stereo not given), the Potency is 5.62 µM (active) in experiment [1]; 7.94 µM (active) in experiment [3]; 12.6 µM (active) in [7]; 9.53 µM (active) in experiment [8]; 5.01 µM (active) in experiment [10]; 6.31 µM (active) in [12]. For the same molecule, the Potency in [13] is 6.31 µM (active). In addition, in experiment [9], the Potency entry is “inactive”. Moreover, the figures for the max response in experiment [15], in experiment [16] and in experiment [17] were -17%, -11.3% and -1.94%, respectively.
In the case of `C[C@H](N)[C@H](O)c1ccc(O)c(O)c1`, the molecule was called inactive in experiment [16]. Further, the max response was -14.6% in experiment [17] and -48.1% in [18].
Consider `Clc1ccc(CO/N=C(\Cn2ccnc2)c2ccc(Cl)cc2Cl)c(Cl)c1`, for which the Potency was 1.12 µM (active) in experiment [1]; 2.24 µM (active) in experiment [3]; 2.24 µM (active) in [4]; 2.82 µM (active) in [5]; 2.51 µM (active) in experiment [6]; 3.16 µM (active) in experiment [7]. Moreover, the Potency was 4.26 µM (active) in experiment [8]; 3.16 µM (active) in experiment [10]; 3.55 µM (active) in experiment [11]; 2.51 µM (active) in experiment [12]; 1.41 µM (active) in experiment [13]; 1.69 µM (active) in experiment [14]. For the same molecule, the max response is -2.86% in [15] and 0.479% in experiment [17].
